# For some of these results: Results with a measured potency or affinity are listed apart. Active and inactive are the calls of the source. Rule as the data show it, unless noted: active = inhibition above about 80%; inactive = the rest.
# Legend:
# [1] = blockers of polyQ-driven CASP3 activation – cell-based (AID 1583); settings: polyglutamine-induced caspase-3 activation, cell assay; stronger effect = higher value;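 tested at 10 µM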
# [2] = yeast 75Q aggregation reduction – 75Q-TubU reporter (AID 1593); settings: Yeast 75Q polyglutamine aggregation reporter
# [3] = restoration of touch response, mutant HTT neurons – whole organism, C. elegans mechanosensory neurons, N-terminal huntingtin (AID 1599); settings: C. elegans polyQ-huntingtin mechanosensory neurons, stronger effect = higher value
# [4] = blockers of cytochrome c efflux from mitochondria – biochemical, purified mitochondria (AID 1603); settings: stronger effect = lower value;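 also: mouse liver mitochondria challenged with calcium chloride; signal normalized to the plate average as 100%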
# [5] = polyglutamine aggregate formation blockers (AID 1604); settings: polyglutamine-induced protein aggregation inhibition assay; stronger effect = higher value; tested at 2.5 µM
# [6] = glutamate transport activators, MN-1 cells, MN-1 cell line (AID 1612); settings: MN-1 motor neuron cells, stronger effect = higher value;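 also: tested at 1 µM final; 0% = mean of DMSO vehicle wells on each plate; positive means more glutamate uptake than control and negative means less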
# [7] = GFP-Q80 aggregate reduction, neuronal-like cells, cell-based, NGF-treated PC12, GFPQ80 (AID 1614); settings: PC12 NGF-treated GFP-polyQ80 inclusion reduction;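 also: lower means fewer inclusions and 0 means no inclusions at all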
# [8] = 75Q-TubH aggregate inhibition, S. cerevisiae, yeast (AID 1616); settings: S. cerevisiae 75Q-TubH polyglutamine aggregation suppression; stronger effect = higher value
# [9] = growth inhibition, single agent or in combination, cell-based, chromothripsis tumors, cisplatin or BGB combos (AID 1671449); settings: LFS_MB_P medulloblastoma cells;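 also: cells exposed for 96 hours; 0% = vehicle DMSO and 100% = killing by high DMSO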
# [10] = growth inhibition, single agent and combos, cell-based, chromothripsis tumors, cisplatin or BGB combos (AID 1671450); settings: HDN33 neuroblastoma cells, stronger effect = higher value;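 also: cells exposed to compound for four days; 0% = vehicle DMSO and 100% = cell killing by high DMSO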
# [11] = growth inhibition, single agents and combos, ICB984, cell-based, cisplatin or BGB combos, synergistic combos for chromothripsis tumors (AID 1671451; call rule not given here;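 also: cells exposed for 96 hours before readout; 0% = vehicle DMSO and 100% = killing by high DMSO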); settings: ICB984 medulloblastoma cells, drug combinations, stronger effect = higher value
# [12] = growth inhibition, single agents and combos, LFS_MB_1R, cell-based, cisplatin or BGB combos, synergistic combos for chromothripsis tumors (AID 1671452); settings: LFS_MB_1R medulloblastoma cells, stronger effect = higher value;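 also: cells exposed for 96 hours before readout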
# [13] = growth inhibition, single agents and combos, HTB85, cell-based, BGB or cisplatin IC20 combos, synergistic combos for chromothripsis tumors (AID 1671453); settings: HTB85 osteosarcoma cells, drug combinations, stronger effect = higher value;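 also: cells exposed for 96 hours before readout; 0% = vehicle DMSO and 100% = high DMSO killing control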
# [14] = growth inhibition, single agents and combos, CRL2098, cell-based, BGB or cisplatin IC20 combos, synergistic combos for chromothripsis tumors (AID 1671454); settings: CRL2098 osteosarcoma cells, drug combinations, stronger effect = higher value;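 also: cells exposed for 96 h before readout; 0% = vehicle DMSO and 100% = killing by high DMSO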
# [15] = growth inhibition, single agents and combos, HD-MB03, cell-based, BGB or cisplatin IC20 combos, synergistic combos for chromothripsis tumors (AID 1671455; in the data active = inhibition above about 83%;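 also: 0% = vehicle DMSO and 100% = high DMSO as cytotoxic control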); settings: HD-MB03 medulloblastoma cells, stronger effect = higher value
# [16] = growth inhibition, single agents and combos, UWB1.289, cell-based, BGB or cisplatin combos, synergistic combos for chromothripsis tumors (AID 1671456); settings: UWB1.289 ovarian carcinoma cells, stronger effect = higher value;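 also: cells exposed to compound for four days; 0% = vehicle DMSO and 100% = killing by high DMSO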
# [17] = growth inhibition, single agents and combos, LFS_MB_2R, cell-based, cisplatin combos, synergistic combos for chromothripsis tumors (AID 1671457); settings: LFS_MB_2R medulloblastoma cells, stronger effect = higher value;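 also: cells exposed to compound for four days before readout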
# [18] = growth inhibition, MDA-MB-436, cell-based, BGB or cisplatin combos, synergistic combos for chromothripsis tumors (AID 1671458; call rule not given here;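 also: cells exposed for 96 hours; 0% = vehicle DMSO and 100% = killing by high DMSO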); settings: MDA-MB-436 breast carcinoma growth inhibition, drug combinations, stronger effect = higher value
# [19] = UWB1.289_BRCA1 ovarian cancer growth, cell-based, BGB or cisplatin combinations (AID 1671459); settings: UWB1.289 BRCA1 ovarian carcinoma, drug combinations, stronger effect = higher value
# [20] = drug combination toxicity in non-malignant astrocytes – cell-based, BGB or cisplatin IC20 combos, cytotoxicity control for chromothriptic childhood tumor combination screen (AID 1671460); settings: Human astrocytes, viability inhibition, drug combinations, at 0.5 µM, stronger effect = higher value;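 also: cells exposed to compounds for 96 hours before viability readout; 0% = vehicle and 100% = killing control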
# [21] = BT084 cell growth, single and combined drugs, ICGC_MB145, cisplatin and BGB IC40 combos (AID 1671461); settings: BT084 medulloblastoma cells, drug combinations, stronger effect = higher value;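 also: cells exposed to drugs for 96 hours; 0% = vehicle DMSO and 100% = high DMSO full killing control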
# [22] = RCMB18 cell growth, single agent and combined, cisplatin and BGB IC40 combos (AID 1671462); settings: RCMB18 medulloblastoma cells, stronger effect = higher value;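 also: cells exposed to compound for four days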
# [23] = CRL1545 cell growth, single agent and combined, cisplatin and BGB IC20 combos (AID 1671464); settings: CRL1545 osteosarcoma cells, stronger effect = higher value;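 also: cells exposed to compound for 96 hours before readout; 0% = vehicle DMSO and 100% = high DMSO killing control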
# [24] = measured here: combination with BGB IC40, at 0.05 µM
# [25] = measured here: with BGB IC20 combination, at 0.5 µM
# [26] = measured here: with cisplatin IC20 combination, at 0.5 µM
# [27] = measured here: combination with cisplatin, at 0.5 µM
# [28] = measured here: combination with cisplatin, at 5 µM
structure (smiles),measurement,setting,value
CCC1(c2ccccc2)C(=O)NC(=O)NC1=O,inhibition,[1],-1.25%
same,score,[2],1.23
same,rescue above control,[3],9.64
same,cytochrome c release ratio,[4],0.88
same,inhibition of aggregation,[5],45.6%
same,glutamate uptake change,[6],11.7%
same,inclusion score,[7],2
same,aggregation suppression score,[8],1.66
same,inhibition,"[9]; at 0.5 µM, stronger effect = higher value",93.2% (active)
same,inhibition,"[9]; measured here: combination with BGB IC20, at 0.005 µM",-28.1%
same,inhibition,"[9]; measured here: combination with BGB IC40, at 0.005 µM",-59.2%
same,inhibition,[9]; [24],-45.6%
same,inhibition,"[9]; measured here: combination with cisplatin, at 0.5 µM, stronger effect = higher value",121%
same,inhibition,"[9]; measured here: combination with cisplatin, at 5 µM, stronger effect = higher value",-2.25%
same,inhibition,"[10]; BGB combo, at 5 µM",-9.62%
same,inhibition,[10]; at 0.5 µM,-12.9% (inactive)
same,inhibition,"[10]; cisplatin combo, at 5 µM",-2.75%
same,inhibition,[10]; [25],-25.3%
same,inhibition,[10]; [26],-2.08%
same,inhibition,"[10]; single agent, at 5 µM",3.79%
same,inhibition,"[11]; BGB IC20 combo, at 0.005 µM",-3.73%
same,inhibition,"[11]; BGB IC40 combo, at 0.005 µM",-9.29%
same,inhibition,"[11]; BGB IC40 combo, at 0.05 µM",-3.16%
same,inhibition,[11]; at 0.5 µM,-22.9% (inactive)
same,inhibition,"[11]; cisplatin combo, at 0.05 µM",-8.4%
same,inhibition,"[11]; cisplatin combo, at 0.5 µM",-26.1%
same,inhibition,"[11]; cisplatin combo, at 5 µM",-13.3%
same,inhibition,"[11]; measured here: 5 uM single agent, at 5 µM",-22.7%
same,inhibition,[12]; at 0.5 µM,-18.1% (inactive)
same,inhibition,[12]; [24],-31.8%
same,inhibition,[12]; [27],-10.4%
same,inhibition,[12]; [28],5.72%
same,inhibition,[13]; at 0.5 µM,-10.5% (inactive)
same,inhibition,"[13]; measured here: with BGB IC20, at 0.5 µM",-10.6%
same,inhibition,"[13]; measured here: with BGB IC20, at 5 µM",7.72%
same,inhibition,"[13]; measured here: with cisplatin IC20, at 0.5 µM",-9.45%
same,inhibition,"[13]; measured here: with cisplatin IC20, at 5 µM",10.2%
same,inhibition,"[13]; single agent, at 5 µM",-5.59%
same,inhibition,[14]; at 0.5 µM,-52.1% (inactive)
same,inhibition,"[14]; measured here: combination with BGB at IC20, at 0.5 µM",-60.5%
same,inhibition,"[14]; measured here: combination with cisplatin at IC20, at 0.5 µM",-54.7%
same,inhibition,[15]; at 0.5 µM,-4.07% (inactive)
same,inhibition,"[15]; measured here: combo with BGB at IC20, at 0.5 µM",2.98%
same,inhibition,"[15]; measured here: combo with cisplatin at IC20, at 0.5 µM",-10.5%
same,inhibition,[16]; at 0.5 µM,-5.54% (inactive)
same,inhibition,"[16]; measured here: inhibition with BGB combination, at 0.05 µM",-21.7%
same,inhibition,"[16]; measured here: inhibition with cisplatin combination, at 0.05 µM",-12%
same,inhibition,[17]; at 0.5 µM,-20.1% (inactive)
same,inhibition,[17]; [27],-6.12%
same,inhibition,[17]; [28],0.169%
same,inhibition,[18]; at 0.5 µM,-2.75% (inactive)
same,inhibition,"[18]; measured here: BGB combination, at 0.5 µM",-2.38%
same,inhibition,"[18]; measured here: BGB combination, at 5 µM",1.86%
same,inhibition,"[18]; measured here: cisplatin combination, at 0.5 µM",-5.56%
same,inhibition,"[18]; measured here: cisplatin combination, at 5 µM",-1.94%
same,inhibition,"[19]; BGB combination, concentration series, at 5 µM",22.9%
same,inhibition,[19]; at 0.5 µM,-1.68% (inactive)
same,inhibition,"[19]; cisplatin combination, concentration series, at 5 µM",16%
same,inhibition,[20],10.1% (inactive)
same,inhibition,[20]; measured here: combo with BGB IC20,11.5%
same,inhibition,[20]; measured here: combo with cisplatin IC20,13.6%
same,inhibition,[21]; at 0.5 µM,3.01% (inactive)
same,inhibition,"[21]; cisplatin combination, at 0.5 µM",4.39%
same,inhibition,"[21]; cisplatin combination, at 5 µM",0.177%
same,inhibition,"[21]; measured here: BGB IC40 combination 0.05 uM, at 0.05 µM",-27.4%
same,inhibition,"[21]; single agent, at 5 µM",8.07%
same,inhibition,[22]; at 0.5 µM,1.72% (inactive)
same,inhibition,"[22]; cisplatin combo, at 5 µM",5.8%
same,inhibition,"[22]; measured here: BGB IC40 combination, at 0.05 µM",-18.8%
same,inhibition,[22]; [27],-11.9%
same,inhibition,"[22]; single agent, at 5 µM",10.7%
same,inhibition,[23]; at 0.5 µM,-19.2% (inactive)
same,inhibition,[23]; [25],-11.8%
same,inhibition,[23]; [26],-24.8%
same,inhibition,"[23]; single agent, at 0.05 µM",8.97%
same,inhibition,"[23]; single agent, at 5 µM",-18.2%

# Source: PubChem BioAssay
